# Screens (PubChem BioAssay)
# Rows were chosen to be rich in hits. Some 2.3% of all compounds tested hit in one or more screens of this group.
# M1 PAM parental: nonselective calcium activators in parental CHO-K1 cells, primary screen, counter-screen for M1 PAM project, cell-based, Fluo-8 calcium fluorescence, full deck, 1536-well. ATP EC20; 0% at ATP EC20, 100% at ATP max. activation, % at 3 µM. hit rate 0.02% among 360,000. AID 602247, 2012;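 active = activation above the run cutoff, the mean activation of all test compounds plus 3 SD, cut at about 40% in these data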;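 also: peak over basal fluorescence ratio in a 140 s read after ATP addition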
# M1 PAM: human M1 muscarinic receptor positive allosteric modulators, primary screen, CHO-K1 cells, Fluo-8 calcium fluorescence, 1536-well; Muscarinic acetylcholine receptor M1 (Homo sapiens), P11229; CHO-K1 hM1, ACh EC20; 0% = ACh EC20, 100% = maximal ACh; activation, % at 3 µM; hit rate 0.088% among 360,000; in the data active = activation above about 19%, passing the limit was not always enough
# Target sequence (P11229 whole entry, looked up): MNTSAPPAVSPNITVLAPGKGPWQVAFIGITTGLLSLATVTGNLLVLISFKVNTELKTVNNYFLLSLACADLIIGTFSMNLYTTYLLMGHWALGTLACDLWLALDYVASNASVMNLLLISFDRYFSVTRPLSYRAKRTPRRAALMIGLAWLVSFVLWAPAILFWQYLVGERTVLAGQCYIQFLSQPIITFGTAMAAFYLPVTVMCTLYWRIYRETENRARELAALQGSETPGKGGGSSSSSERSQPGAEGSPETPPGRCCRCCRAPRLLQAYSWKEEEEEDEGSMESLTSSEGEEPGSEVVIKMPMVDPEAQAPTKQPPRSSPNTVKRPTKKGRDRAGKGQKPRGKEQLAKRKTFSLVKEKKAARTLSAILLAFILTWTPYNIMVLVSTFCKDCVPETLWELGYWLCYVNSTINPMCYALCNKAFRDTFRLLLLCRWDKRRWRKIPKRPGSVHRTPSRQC
# CHO-K1 Ca antag: counter-screen for M1 antagonists: effect in parental CHO-K1 cells; ATP-induced calcium, Fluo-8 fluorescence; inhibition, % at 3 µM; hit rate 0.6% among 360,000;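 active = inhibition above a per-plate cutoff, the plate's mean sample inhibition plus 3 SD, cut at about 24% in these data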;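 also: 0% = DMSO plus EC80 ATP and 100% = DMSO alone without ATP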
# M1 antag: human M1 muscarinic receptor antagonists, primary screen, CHO-K1 cells, Fluo-8 calcium fluorescence, 1536-well; Muscarinic acetylcholine receptor M1 (Homo sapiens), P11229; CHO-K1 hM1, ACh EC80 antagonist; inhibition, % at 3 µM; hit rate 1.3% among 360,000; AID 588852, 2011;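 active = percent inhibition above its own plate's cutoff, namely the mean of that plate's compound wells plus 3 SD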;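 also: peak over basal fluorescence ratio during 140 s after agonist addition; 0% = ACh EC80 plus DMSO and 100% = DMSO alone without agonist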
# M1 ag: human M1 muscarinic receptor agonists, primary screen, Fluo-8 calcium fluorescence, CHO-K1 cells, HTS | Muscarinic acetylcholine receptor M1 (Homo sapiens), P11229 | CHO-K1 hM1, agonist mode; 0% DMSO, 100% acetylcholine EC100 | activation, % at 3 µM | hit rate 0.33% among 360,000;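 active = activation above the run's mean compound activation plus 3 SD, cut at about 16% in these data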;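 also: peak over basal fluorescence ratio within a 140 s kinetic read after compound addition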
# M1 ag parental: counter-screen for M1 agonists: effect in parental CHO-K1 cells | Fluo-8 calcium fluorescence; scaled to maximal ATP response, vehicle zero | activation, % at 3 µM | hit rate 0.48% among 360,000 | AID 602248, 2012; in the data active = activation above about 15%;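 also: untransfected CHO-K1 host cells lacking M1 receptor as counterscreen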
# * marks the source's active call; other numbers are inactive results.
SMILES,M1 PAM parental,M1 PAM,CHO-K1 Ca antag,M1 antag,M1 ag,M1 ag parental
CN1CN(c2ccccc2)C2(CCN(CCCSc3ccccc3NC(=O)/C=C/c3ccccc3)CC2)C1=O,-26,-34,35*,55*,47*,62*
COc1ccc(-c2ccc3n2Cc2cnnn2-c2ccccc2-3)cc1,18,2,-13,-4,-5,1
COC(=O)C1=C(c2ccc(OCc3ccccc3)cc2)C[C@@H]2CC[C@H]1N2C,21,-28,-11,34*,-10,2
O=C(C[N+]12CCC(CC1)C(OC(=O)c1ccccc1)C2)c1ccc([N+](=O)[O-])cc1 (stereo not given),21,-6,-8,12,4,1
CCOC(=O)CCCCCNC(=O)c1c(O)[nH]c(=O)[nH]c1=O,14,4,2,-6,-4,1
CCN(CC)c1ccc(C=C2C(=O)N(C)C(=S)N(C)C2=O)o1,22,4,-8,-1,-1,5
O=c1[nH]c(=O)n(Cc2ccccc2)c(O)c1C=NCCN1CCNCC1,2,-28,-13,33*,-12,0
Clc1ccc(C[n+]2c(-c3ccccc3)cc(-c3ccccc3)cc2-c2ccccc2)cc1,-1,-14,8,36*,-6,5
CC(=NCCC1=CCCCC1)c1c(O)n(-c2ccccc2)c(=O)[nH]c1=O,8,6,-2,-7,-7,0
O=C(c1ccc(Cl)cc1)C1CCCN(Cc2ccc3ncccc3c2)C1 (stereo not given),2,-20,-6,81*,0,7
CN1C(=O)C(O)N=C(c2ccccc2)c2ccccc21 (stereo not given),-10,-25,-6,38*,-11,0
CC(C)Oc1cccc(C(=O)C2CCCN(Cc3ccon3)C2)c1 (stereo not given),-4,0,-4,3,-7,19*
Clc1ccc2c(c1)C(c1ccccc1Cl)=NCc1nnc(N3CCN(CCOc4ccccc4)CC3)n1-2,64*,10,-15,-1,1,11
O=c1[nH]c(=O)n(CCc2ccccc2)c(O)c1C=NCCCn1ccnc1,-6,3,62*,-7,-5,0
COc1cccc(C(=O)C2CCCN(Cc3ccc4nonc4c3)C2)c1 (stereo not given),13,-30,0,10,-13,1
CCC(CO)(C(=O)OC1C[N+]2(C)CCC1CC2)c1ccccc1 (stereo not given),3,-33,4,99*,-14,0
Cc1ccccc1C(O)(Cc1ccccc1)C1CN2CCC1CC2 (stereo not given),20,-26,-9,98*,-6,1
Oc1cc(Cl)c(Cl)c(Cl)c1,-13,-20,0,23*,1,15
CCCc1cc(=O)oc2cc(OCC(=O)N3CCC(C(=O)O)(c4ccccc4)CC3)ccc12,-2,7,25*,-12,-2,0
CCN(CC)S(=O)(=O)c1cccc(N=Nc2c(O)n(CC)c(=S)n(CC)c2=O)c1,7,6,-13,-8,-2,0
Oc1cc(Cl)c(Cl)c(Cl)c1Cl,15,4,-22,-2,1,10
C#CC[N+]1(C)[C@@H]2CC(OC(=O)C(CO)c3ccccc3)C[C@H]1C(O)C2 (stereo not given in full),-16,-27,9,101*,-10,0
Cc1ccc(C)c(NP(=O)(Oc2ccccc2)Oc2ccccc2)c1,4,-10,18,36*,-2,8
O=C(c1ccc(Cl)cc1)C1CCCN(C2CCSCC2)C1 (stereo not given),27,-31,-17,61*,-12,2
COc1ccc(CN2CCCC(C(=O)c3ccc(Cl)cc3)C2)c(OC)c1 (stereo not given),19,-23,-7,39*,-6,7
SMILES,M1 PAM parental,M1 PAM,CHO-K1 Ca antag,M1 antag,M1 ag,M1 ag parental
Cc1ccc2c(c1)N(C(=O)CCC(=O)N1CCC3(CC1)OCCO3)CC(C)O2 (stereo not given),-6,4,-3,-3,-4,0
CCNC(=S)NCCC1=c2ccccc2=N/C1=C\c1c(O)n(C)c(=O)n(C)c1=O,2,1,-3,-2,-6,0
COc1ccc(C(=O)C2CCCN(Cc3ccon3)C2)c(OC)c1 (stereo not given),-5,1,6,-2,-8,0
C[N+](C)(C)CC#CCN1CCCC1=O,7,-12,16,89*,120*,2
Cc1[nH]c2ccccc2c1CCN,-8,-4,29*,18,-1,0
C=CC[C@@H](CC/C=C/C=C/CC/C=C\[C@@H]1CSC([C@@H]2C[C@@H]2C)=N1)OC,-12,19,18,0,10,0
CCOP(=O)(OCC)/C(C#N)=C/c1ccc(Br)cc1,-2,-5,2,6,-3,0
Cc1[nH]c2ccccc2c1C(=O)C(=O)N1CC2CC(C1)c1cccc(=O)n1C2 (stereo not given),13,1,0,6,-4,0
CCn1c(O)c(C=NCCN2CCOCC2)c(=O)[nH]c1=S,5,0,-9,4,-2,1
COP(=S)(OC)c1c(C)nn(CCC#N)c1NC(=O)c1ccc(Cl)cc1,-2,-3,-14,-7,-1,1
COC(=O)Cn1cc(/C=C2\C(=O)NC(=O)N(c3ccc(OC)cc3)C2=O)c2ccccc21,10,-2,-5,9,-3,3
O=C(/C=C/c1ccc(F)cc1)NC(=S)N1C[C@H]2C[C@H](C1)c1cccc(=O)n1C2,13,2,-1,-5,-7,1
Cc1cc(Cl)nc(N)n1,10,-2,-12,4,-4,1
